Results reported in PubChem BioAssay (NCATS).
Inconclusive results are not listed. Calls of active or inactive are those of the source. Calls come from the whole dose curve; as a rule, active = well fitted inhibition curve with a large enough effect; inconclusive = small, poorly fitted or top-dose-only effect; inactive = flat fitted curve, though single readings scatter.

Columns and labels:
TAB109 = assay: qHTS profiling for inhibitors of Plasmodium falciparum proliferation (AID 504749);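 note: 0% = DMSO vehicle and full inhibition = artemisinin control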; details: P. falciparum in erythrocytes, SYBR Green DNA, 72 h; series mostly up to 28.7 µM
How it was run: (§1)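 In a 72 h erythrocytic culture (37 C, humidified, 5% CO2) at 2.5% hematocrit and 0.3% starting parasitemia, compounds were tested; SYBR Green I in detergent lysis buffer stained parasite DNA overnight.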

TAB113 = assay: as above; details: P. falciparum in erythrocytes, SYBR Green DNA, 72 h; series mostly up to 28.7 µM
How it was run: as §1

TAB165 = assay: as above; details: P. falciparum in erythrocytes, SYBR Green DNA, 72 h; series mostly up to 28.7 µM
How it was run: as §1

W2 = assay: as above; details: P. falciparum in erythrocytes, SYBR Green DNA, 72 h; series mostly up to 28.7 µM
How it was run: as §1

CRL-7250 = normal cell line; assay: Cytotoxic Profiling of Annotated Libraries Using Quantitative High-Throughput Screening (AID 1296008); details: Five cell lines viability, CellTiter-Glo ATP luminescence, 48-72 h; active compounds read low; for max response: % is set by controls: 0 for no effect and ±100 for the full control effect
How it was run: (§2)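 Cytotoxicity was measured as CellTiter-Glo ATP luminescence, read after 10 min at room temperature. Compound treatment of the cells lasted 48 or 72 hr at 37 degrees Celsius in a qHTS format.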

HEK293 = assay: as above; details: Five cell lines viability, CellTiter-Glo ATP luminescence, 48-72 h; active compounds read low
How it was run: as §2

HaCat [1] = assay: as above; details: Five cell lines viability, CellTiter-Glo ATP luminescence, 48-72 h; active compounds read low
How it was run: as §2

KB-3-1 = assay: as above; details: Five cell lines viability, CellTiter-Glo ATP luminescence, 48-72 h, active compounds read low
How it was run: as §2

NIH3T3 = assay: as above; details: Five cell lines viability, CellTiter-Glo ATP luminescence, 48-72 h; active compounds read low
How it was run: as §2

HACAT [2] = assay: qHTS assay to identify novel small-molecules to repurpose for Merkel cell carcinoma treatment (AID 1296009); details: MCC and control cell lines, CellTiter-Glo viability, 72 h; at 44.8 µM (top of the series) unless noted
How it was run: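 Cell viability measured by CellTiter-Glo following 72 hr compound treatment at 37 degree celsius, with NPC and MIPE libraries tested in 8- and 11-point concentration series.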
Note: nearly all actives have a fitted effect of over 60% in size.

Cn1c([N+](=O)[O-])cnc1COC(N)=O
inactive: Potency (TAB109) | Potency (TAB113) | Potency (TAB165) | Potency (W2) | max response (CRL-7250) -9.26% | max response (HEK293) 2.06% | max response (HaCat [1]) -19.4% | max response (KB-3-1) -4.93% | max response (NIH3T3) 2.03%

O=C(CCBr)N1CCN(C(=O)CCBr)CC1
inactive: Potency (TAB109) | Potency (TAB113) | Potency (TAB165) | Potency (W2) | max response (CRL-7250) -5.81% | max response (HEK293) 0.232% | max response (HaCat [1]) -10.3% | max response (KB-3-1) -5.88% | outcome (NIH3T3)

CC(C)CCCC(C)CCCC(C)CCCCC(C)CCCC(C)CCCC(C)C (configuration not stated)
inactive: Potency (TAB109) | Potency (TAB113) | Potency (TAB165) | Potency (W2) | outcome (CRL-7250) | max response (HEK293) -6.17% | max response (HaCat [1]) -19.8% | max response (KB-3-1) 12.8% | max response (NIH3T3) -1.47%

C[C@@H](N)C(=O)O
inactive: Potency (TAB109) | Potency (TAB113) | Potency (TAB165) | Potency (W2) | max response (CRL-7250) 0.494% | outcome (HEK293) | max response (HaCat [1]) -6.96% | max response (KB-3-1) -23.1% | max response (NIH3T3) -0.0264%

Cc1cc(C)nc(NS(=O)(=O)c2ccc(N)cc2)n1
inactive: Potency (TAB109) | Potency (TAB113) | Potency (TAB165) | Potency (W2) | max response (CRL-7250) -8.07% | max response (HEK293) 3.16% | max response (HaCat [1]) 3.39% | max response (KB-3-1) -0.934% | outcome (NIH3T3)

O=C(O)c1ccc(OCCCOc2ccc(C(=O)O)cc2)cc1
inactive: Potency (TAB109) | Potency (TAB113) | Potency (TAB165) | Potency (W2) | max response (CRL-7250) -0.605% | max response (HEK293) -0.863% | max response (HaCat [1]) -3.27% | max response (KB-3-1) 3.43% | max response (NIH3T3) 2.41%

Cc1ccsc1C(=CCCN1CCC[C@@H](C(=O)O)C1)c1sccc1C
inactive: Potency (TAB109) | Potency (TAB113) | Potency (TAB165) | Potency (W2) | max response (CRL-7250) -7.41% | outcome (HEK293) | max response (HaCat [1]) 3.8% | max response (KB-3-1) 3.88% | max response (NIH3T3) -5%

C[N+](C)(C)CC(O)CC(=O)[O-] (configuration not stated)
inactive: max response (CRL-7250) -9.06% | max response (HEK293) -5.18% | max response (HaCat [1]) 4.86% | outcome (NIH3T3)

CCc1cccc(CC)c1NC(=O)CN(CC(=O)O)CC(=O)O
inactive: Potency (TAB109) | Potency (TAB113) | Potency (TAB165) | Potency (W2) | max response (CRL-7250) -19.6% | max response (HEK293) -1.81% | max response (HaCat [1]) -2.45% | max response (KB-3-1) -15.5% | max response (NIH3T3) -0.454%

CN(C(=O)c1c(O)c2ccccc2n(C)c1=O)c1ccccc1
inactive: Potency (TAB109) | Potency (TAB165) | Potency (W2) | max response (CRL-7250) 0.215% | max response (HEK293) -2.97% | max response (HaCat [1]) -1.18% | max response (KB-3-1) 9.88% | outcome (NIH3T3)

NC(=O)CC[C@@H](N)C(=O)O
inactive: Potency (TAB109) | Potency (TAB113) | Potency (TAB165) | Potency (W2) | max response (CRL-7250) -0.379% | max response (HEK293) -7.81% | max response (HaCat [1]) -14.8% | max response (NIH3T3) 0.058%

CC(C)(C)C(=O)OCOC(=O)[C@@H]1N2C(=O)[C@@H](NC(=O)[C@H](N)c3ccccc3)[C@H]2SC1(C)C
inactive: Potency (TAB109) | Potency (TAB113) | Potency (TAB165) | Potency (W2) | max response (CRL-7250) -7.59% | max response (HEK293) -3.05% | max response (HaCat [1]) -3.68% | max response (NIH3T3) -5.28%

OC(CCN1CCCC1)(c1ccccc1)C1CCCCC1 (configuration not stated)
inactive: max response (CRL-7250) -24% | max response (HEK293) -13.4% | max response (HaCat [1]) 3.13% | outcome (NIH3T3)

O=C(O)Cn1c(C(=O)Nc2nc(-c3ccccc3Cl)cs2)cc2ccccc21
inactive: Potency (TAB109) | Potency (TAB113) | Potency (TAB165) | Potency (W2) | outcome (CRL-7250) | max response (HEK293) -5.16% | outcome (HaCat [1]) | outcome (NIH3T3) | outcome (HACAT [2])

CCCCCCCCCCC(CO)CCCCCCCC (configuration not stated)
inactive: Potency (TAB109) | Potency (TAB113) | Potency (TAB165) | max response (CRL-7250) -6.12% | outcome (HEK293) | max response (HaCat [1]) -2.15% | max response (NIH3T3) 1.86%

CCCCCOC(=O)Nc1nc(=O)n([C@@H]2O[C@H](C)[C@@H](O)[C@H]2O)cc1F
inactive: outcome (CRL-7250) | outcome (HEK293) | outcome (HaCat [1]) | max response (NIH3T3) 3.66% | outcome (HACAT [2])

CCCCCCCCCCCCCCCCCCO
inactive: Potency (TAB109) | Potency (TAB113) | Potency (TAB165) | Potency (W2) | max response (CRL-7250) 0.886% | max response (HEK293) -5.18% | max response (HaCat [1]) -4.21% | outcome (NIH3T3)

NS(=O)(=O)c1cc(-c2nn[nH]n2)c(NCc2cccs2)cc1Cl
inactive: Potency (TAB109) | Potency (TAB113) | Potency (TAB165) | Potency (W2) | max response (CRL-7250) 1.54% | outcome (HEK293) | max response (HaCat [1]) -8.31% | max response (NIH3T3) -0.0304%

O=C(Cn1ccnc1[N+](=O)[O-])NCCO
inactive: Potency (TAB109) | Potency (TAB113) | Potency (TAB165) | Potency (W2) | max response (CRL-7250) 1.72% | outcome (HEK293) | max response (HaCat [1]) 0.0021% | max response (NIH3T3) 4.22%

COc1cc(C(=O)NCCCCCC(=O)O)cc(OC)c1OC
inactive: Potency (TAB109) | Potency (TAB113) | Potency (TAB165) | max response (CRL-7250) -1.11% | outcome (HEK293) | max response (HaCat [1]) 4.84% | max response (NIH3T3) 3.71%

CCCCCCCCCCCCCCCCN
inactive: Potency (TAB109) | Potency (TAB165) | Potency (W2) | max response (CRL-7250) -3.5% | outcome (HEK293) | max response (HaCat [1]) -13.8% | max response (NIH3T3) -1.53%

CNc1c2c(nn1C)CCCC2
inactive: Potency (TAB109) | Potency (TAB113) | Potency (TAB165) | Potency (W2) | max response (CRL-7250) 2.3% | max response (HEK293) -6.59% | outcome (HaCat [1]) | max response (NIH3T3) 4.21% | outcome (HACAT [2])
